About 160 (0.073%) of roughly 220,000 compounds were called active.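 The calls were made as follows: active = fold induction of absorbance versus untreated yeast above a set limit, then at least 30% activation at any dose in follow-up; inconclusive = repeats straddling the limit, or above it without dose testing; inactive = fold induction below the set limit.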 Not all results are given here. Results with a measured potency or affinity are listed apart.
Test: mitochondrial function rescue without frataxin homolog – Friedreich's ataxia, plus single-dose screen, dose response (AID 1465)
Details: S. cerevisiae Yfh1-off respiration, WST-1 reduction, 72 h; at 50 µM; active compounds read high

| Compound | fold induction |
| --- | --- |
| CC(Oc1cccc2c1OC(C)(C)C2)C(=O)O (configuration not stated) | 1.05 (inactive) |
| CC(C)c1nnc(SCC(=O)N2CCc3ccccc32)n1C | 0.98 (inactive) |
| O=C1c2ccccc2NC(c2ccc(-c3cccc([N+](=O)[O-])c3)o2)N1O (configuration not stated) | 0.9 (inactive) |
| O=C1c2ccccc2NC(c2ccc(-c3ccc(Br)cc3)o2)N1O (configuration not stated) | 0.77 (inactive) |
| O=c1oc2ccccc2cc1C1=Nn2c(nnc2-c2cccnc2)SC1 | 1.06 (inactive) |
| O=C(N/N=C/c1c(O)n(-c2ccccc2Cl)c(=O)c2ccccc12)c1cccnc1 | 1.49 (inactive) |
| COc1ccc(Cn2c(O)c(C=Nc3ccccc3)c3ccccc3c2=O)cc1 | 1.05 (inactive) |
| COc1ccc(Cn2c(O)c(C=Nc3ccc(OC)cc3)c3ccccc3c2=O)cc1 | 1.13 (inactive) |
| Cc1c(/C=N/NC(=O)c2cccnc2)c2ccccc2n1Cc1ccccc1 | 1.01 (inactive) |
| CC1CCC(NC(=S)NCCN(C)C)CC1 (configuration not stated) | 1 (inactive) |
| O=C1C2CCCN2C(c2ccc(Br)cc2)N1c1ccc(F)cc1 (configuration not stated) | 0.86 (inactive) |
| CCOC(=O)/C(C(N)=NCC(C)C)=C(/O)c1ccccc1 | 0.925 (inactive) |
| O=C(CSc1nc(-c2ccc(F)cc2)cc(C(F)(F)F)n1)Nc1ccc2c(c1)OCO2 | 0.96 (inactive) |
| O=C(OCCOc1ccccc1)c1n[nH]c2ccccc12 | 0.95 (inactive) |
| COC(=O)[C@H](C)NC(=O)Nc1ccc(OC)cc1OC | 1.1 (inactive) |
| Cc1noc(C)c1CSc1ccc(Br)cc1 | 0.89 (inactive) |
| COc1ccc(C(=O)NCC(=O)N/N=C/C=C/c2ccccc2)cc1OC | 0.96 (inactive) |
| CCOC(=O)/C(C#N)=C/C=C1\C=Cc2ccccc2N1CC | 1 (inactive) |
| CCCCCCN1C=CC(=C/C=C(\C#N)C(=O)OCC)C=C1 | 1.18 (inactive) |

| Compound | fold induction |
| --- | --- |
| CCCCNC(=S)N1CCN(c2ccc(C(C)=O)cc2)CC1 | 0.96 (inactive) |
| COc1cccc(NC(=O)NCCC2=CCCCC2)c1 | 0.86 (inactive) |
| Cc1ccccc1C(=O)NNC(=O)C(C)N1C(=O)c2ccccc2C1=O (configuration not stated) | 1.01 (inactive) |
| NC(=S)n1[nH]c(-c2ccc([N+](=O)[O-])cc2)c(N=Nc2ccc(Cl)cc2)c1=O | 1.58 (inactive) |
| NC(=S)n1[nH]c(-c2ccc([N+](=O)[O-])cc2)c(N=Nc2cccc(Cl)c2)c1=O | 1.01 (inactive) |
| Cc1ccc(-n2c(SCC(=O)Nc3cc(C)on3)nc3c(c2=O)SC(C)C3)cc1 (configuration not stated) | 1.05 (inactive) |
| CC(C)C(c1nnnn1CCc1ccccc1)N1CCOCC1 (configuration not stated) | 1.03 (inactive) |
| CC(C)(C=O)C1=CC(=O)c2ccccc2C1=O | 1.3 (inactive) |
| COc1cccc2c1C(=O)C=C(C)C2=O | 1.23 (inactive) |
| Cc1ccc(N2CCN(C(=O)c3cccc([N+](=O)[O-])c3)CC2)cc1Cl | 0.82 (inactive) |
| O=C(CSc1ccccc1)Nc1ccc(C(=O)Nc2ccc(O)cc2)cc1 | 1.06 (inactive) |
| O=C(Cn1cnc2cc([N+](=O)[O-])ccc2c1=O)Nc1ccc2c(c1)OCO2 | 0.88 (inactive) |
| Cc1cccc(NC(=S)NNC(=O)COc2ccc(Cl)cc2Cl)c1 | 1.14 (inactive) |
| COc1ccc(NC(=S)NNC(=O)COc2ccc(Cl)cc2Cl)cc1 | 0.84 (inactive) |
| O=C(NCc1ccc(Cl)cc1)C1CCC(CNc2c(N3CCOCC3)c(=O)c2=O)CC1 (configuration not stated) | 1.07 (inactive) |
| COc1cc([N+](=O)[O-])cc(/C=N/NC(=O)c2cc(C)nc3ccccc23)c1O | 1.4 (inactive) |
| O=C(N/N=C/c1cc([N+](=O)[O-])ccc1O)c1cc(-c2ccccc2)nc2ccccc12 | 1.16 (inactive) |
| Cc1ccccc1-c1nc(CN2CCSCC2)c(C)o1 | 1.04 (inactive) |

Source: PubChem BioAssay AID1465 (SRMLSC, 2008)
